Only a selection was taken, and hits are over-represented in it overall.
DT40 TDP1 no CPT: qHTS for Inhibitors of human tyrosyl-DNA phosphodiesterase 1 (TDP1): qHTS in cells in absence of CPT. AID 686978, 2013. Potency, µM (doses to about 46.2 µM), most hits filed as inhibitors. DT40 Tdp1-/- hTDP1 cells, no CPT, ATP luminescence, 48 h. actives 15% (n = 420,000); note: nearly all actives have a fitted effect of over 55% in size
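Growth of hTDP1-complemented DT40 Tdp1-knockout cells is measured by ATP luminescence after at least 48 hr compound exposure at 37 °C, with DMSO substituting for the 20 nM CPT used in the parallel screen.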
HT1080-NT tox: kills 2HG-producing HT-1080-NT fibrosarcoma cells. AID 686970. HT-1080-NT fibrosarcoma viability, CellTiter-Glo ATP luminescence, 48 h. Potency, µM (titrated, usually from 46.1 µM), hits mostly cytotoxic. actives 1.6% (n = 360,000);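 note: NT is the 2HG producing partner of a matched IDH1 knockdown line; nearly all actives have a fitted effect of over 55% in size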
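A 48-hour cytotoxicity screen used HT-1080-NT cells plated 2 hours before compound delivery. ATP-based CellTiter-Glo luminescence measured viability, normalized to DMSO and no-cell controls.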
IL-1B inflam inh: blocks inflammasome-driven IL-1 beta release | THP-1 LPS/ATP IL-1B secretion, AlphaLISA, 16 h; hits give low values | activity change, % at 57.5 µM | actives 4.7% (n = 360,000) | AID 743279; in the data active = activity change below about -50%; inconclusive = mostly about -30% to -49%
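Secreted IL-1B measured by AlphaLISA bead assay after 16 h compound exposure of THP-1 cells; compounds (final up to 57.5 uM) added 1 h before LPS (250 ng/mL) and ATP (1.25 mM) stimulation; lower signal means less secretion.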
ALOX12 inh: ALOX12 (human) lipoxygenase inhibition; Potency, µM (top dose mostly 108 µM), actives largely listed as inhibitors; actives 1.1% (n = 580,000); purified 12hLO, xylenol orange hydroperoxide absorbance; AID 1671190
Target sequence (P18054 whole entry, looked up): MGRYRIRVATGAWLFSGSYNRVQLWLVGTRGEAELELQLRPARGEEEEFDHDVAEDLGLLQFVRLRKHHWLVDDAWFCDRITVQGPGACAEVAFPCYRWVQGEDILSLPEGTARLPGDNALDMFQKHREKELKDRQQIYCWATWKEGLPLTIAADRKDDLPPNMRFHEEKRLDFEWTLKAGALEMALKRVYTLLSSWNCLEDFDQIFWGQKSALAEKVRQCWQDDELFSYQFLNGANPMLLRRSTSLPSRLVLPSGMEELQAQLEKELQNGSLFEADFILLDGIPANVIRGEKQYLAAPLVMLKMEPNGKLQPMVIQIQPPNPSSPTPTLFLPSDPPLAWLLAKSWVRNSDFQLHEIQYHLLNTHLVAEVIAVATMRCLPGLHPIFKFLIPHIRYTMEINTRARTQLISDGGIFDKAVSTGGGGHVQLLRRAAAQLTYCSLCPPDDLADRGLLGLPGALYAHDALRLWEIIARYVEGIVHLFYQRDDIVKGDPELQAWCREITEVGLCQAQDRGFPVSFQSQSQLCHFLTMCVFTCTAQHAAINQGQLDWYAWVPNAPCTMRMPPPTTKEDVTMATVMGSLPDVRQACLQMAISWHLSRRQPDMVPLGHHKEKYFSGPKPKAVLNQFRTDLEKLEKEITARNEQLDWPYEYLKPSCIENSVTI
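Purified human 12hLO (150 nM final) in 25 mM Hepes, 0.01% Triton X-100, pH 7.0 was preincubated 15 min at room temperature with compound. Then 40 uM arachidonic acid was added, 30 min. Hydroperoxide was read by Fe-XO absorbance ratio 573/405 nm.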
HT1080 IDH1KD tx: toxicity to HT-1080 IDH1 knockdown cells (counter line); actives 2% (n = 360,000); HT-1080 IDH1 knockdown viability, ATP luminescence, 48 h; Potency, µM (top dose mostly 46.1 µM), usual class: cytotoxic
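% activity derives from luminescence (CellTiter-Glo), normalised to DMSO and no-cell wells. HT-1080-IDH1KD cells, 750/well, had 48 h compound exposure at 37 °C.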
DT40 TDP1 CPT: DT40-hTDP1 cell growth loss with CPT. Potency, µM (series often up to 46.2 µM), most hits filed as inhibitors. chicken DT40 Tdp1-/-;hTDP1 cells + 20 nM CPT, ATP luminescence, 48 h. actives 12% (n = 420,000); note: nearly all actives have a fitted effect of over 55% in size
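Chicken DT40 Tdp1-/- cells complemented with human TDP1, 400 cells/well, exposed to compounds plus 20 nM camptothecin for at least 48 h at 37 C; viability read as ATP content by CellTiter-Glo luminescence.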
Hits are given with their value; [ ] = dose if it differs, or a comment. Unless noted, calls come from the whole dose curve; as a rule, active = well fitted curve in the direction sought with a large enough effect; inconclusive = small, poorly fitted or top-dose-only effect, or another doubt; inactive = no such curve, though single readings can be large; an effect the other way counts as inactive or inconclusive.

Results for CN(C)[C@@H]1CN(C(=O)CN2CCCCCC2)CC[C@@H]1CO ?
ALOX12 inh: inactive

How did C=CCNC(=S)N/N=C1/CCC=C1CCCCC do in these assays?
ALOX12 inh: 35.5µM

Results for O=S(=O)(c1ccccc1)c1nnn2c1nc(NC1CCN(Cc3ccccc3)CC1)c1cc(Cl)ccc12 ?
DT40 TDP1 no CPT: 4.1µM; HT1080-NT tox: inactive; IL-1B inflam inh: inconclusive; ALOX12 inh: inactive; HT1080 IDH1KD tx: inactive; DT40 TDP1 CPT: 7.3µM

Results for CCOc1ccc(-c2nnc(N3CCCCC3)c3ccccc23)cc1 ?
DT40 TDP1 no CPT: 16µM; HT1080-NT tox: inconclusive; IL-1B inflam inh: inconclusive; ALOX12 inh: inactive; HT1080 IDH1KD tx: inconclusive; DT40 TDP1 CPT: 23µM

What do the screens show for `Cc1cccc(NC(=O)c2nc[nH]c2C(=O)NCCCCNC(=O)c2[nH]cnc2C(=O)Nc2cccc(C)c2)c1`?
DT40 TDP1 no CPT: 21µM; HT1080-NT tox: inactive; IL-1B inflam inh: inactive; ALOX12 inh: inactive; HT1080 IDH1KD tx: inactive; DT40 TDP1 CPT: 15µM

What do the screens show for `O=C(Nc1ccc(Br)cc1)c1ccc(F)c(S(=O)(=O)NC2CCCCCC2)c1`?
DT40 TDP1 no CPT: 1.6µM; ALOX12 inh: inactive; DT40 TDP1 CPT: 2.9µM

How did CCOc1cc(CNCCCN2CCOCC2)cc(Br)c1OCC(=O)Nc1cccc(C(F)(F)F)c1 do in these assays?
DT40 TDP1 no CPT: 4.1µM; HT1080-NT tox: inconclusive; IL-1B inflam inh: inactive; ALOX12 inh: inconclusive; HT1080 IDH1KD tx: inconclusive; DT40 TDP1 CPT: 5.2µM

How did Cc1cccc(NS(=O)(=O)c2ccc(C(=O)NCC3(N4CCCCC4)CCCCC3)cc2)c1C do in these assays?
DT40 TDP1 no CPT: 15µM; HT1080-NT tox: inactive; IL-1B inflam inh: -53; ALOX12 inh: inconclusive; HT1080 IDH1KD tx: inconclusive; DT40 TDP1 CPT: 21µM

How did Cc1cccc(N2C(=O)N(Cc3ccc(C(C)(C)C)cc3)c3ccccc3S2(=O)=O)c1 do in these assays?
DT40 TDP1 no CPT: 20.6µM; ALOX12 inh: inactive; DT40 TDP1 CPT: inconclusive

How did O=C(Nc1cccc(-c2cn3cccnc3n2)c1)c1cc(Br)ccc1Cl do in these assays?
DT40 TDP1 no CPT: inconclusive; ALOX12 inh: inactive; DT40 TDP1 CPT: inactive

How did O=C(NCc1ccccc1)[C@]1(C(F)(F)F)C[C@H](CCc2ccccc2)CCCO1 do in these assays?
DT40 TDP1 no CPT: inactive; HT1080-NT tox: inactive; IL-1B inflam inh: inactive; ALOX12 inh: inconclusive; HT1080 IDH1KD tx: inactive; DT40 TDP1 CPT: inactive

Results for COc1cc(OC)c(N(C)S(=O)(=O)c2cccc(C(=O)NC(C)C3CC4CCC3C4)c2)cc1Cl (configuration not stated) ?
DT40 TDP1 no CPT: 23.1µM; HT1080-NT tox: inactive; IL-1B inflam inh: inactive; ALOX12 inh: inactive; HT1080 IDH1KD tx: inactive; DT40 TDP1 CPT: 18.4µM

Results for Cc1ccccc1-c1nc(S(=O)(=O)c2ccccc2)c(NCCCN2CCOCC2)o1 ?
DT40 TDP1 no CPT: inconclusive; HT1080-NT tox: inactive; IL-1B inflam inh: inactive; ALOX12 inh: inactive; HT1080 IDH1KD tx: inactive; DT40 TDP1 CPT: inconclusive

What do the screens show for `O=C(CC1NCCNC1=O)Nc1cccc(F)c1` (configuration not stated)?
DT40 TDP1 no CPT: inactive; ALOX12 inh: inactive; DT40 TDP1 CPT: inactive

How did COc1ccc(Cn2c(=O)[nH]c3cc(C(=O)NCCC(C)C)ccc3c2=O)cc1 do in these assays?
DT40 TDP1 no CPT: inactive; ALOX12 inh: inactive; DT40 TDP1 CPT: inactive

What do the screens show for `COc1cccc(N2CCN(C(=O)c3cc4c(=O)n(Cc5ccco5)ccc4nc3C)CC2)c1`?
DT40 TDP1 no CPT: 16µM; ALOX12 inh: inactive; DT40 TDP1 CPT: 16µM

Results for CNC1[C@@H]2CC3C[C@H]1CC(O)(C3)C2 (some centres not stated) ?
ALOX12 inh: inactive

Results for Cc1ccc(NC(=O)CSC2=NN3CCCC(=O)N=C3S2)cc1Cl ?
DT40 TDP1 no CPT: 21µM; HT1080-NT tox: inactive; IL-1B inflam inh: inactive; ALOX12 inh: inactive; HT1080 IDH1KD tx: inactive; DT40 TDP1 CPT: inconclusive

How did COc1ccc(C(=O)NC2CCCN(c3cc(-c4ccc(Cl)cc4)[nH]n3)C2)cc1OC (configuration not stated) do in these assays?
ALOX12 inh: inactive

How did O=C(NNC(=O)c1cc2cc(Br)ccc2oc1=O)c1ccc(O)cc1O do in these assays?
DT40 TDP1 no CPT: 9.2µM; HT1080-NT tox: inconclusive; IL-1B inflam inh: inactive; ALOX12 inh: inactive; HT1080 IDH1KD tx: 1.84µM; DT40 TDP1 CPT: 5.17µM

Results for Cc1ncc(C(=O)N2CCC3(CC2)Nc2ccccc2NC3=O)c(=O)[nH]1 ?
ALOX12 inh: inactive

How did Cc1ccc(Cn2c(C(=O)O)cc3sccc32)cc1 do in these assays?
DT40 TDP1 no CPT: inactive; HT1080-NT tox: inactive; IL-1B inflam inh: inactive; ALOX12 inh: inactive; HT1080 IDH1KD tx: inactive; DT40 TDP1 CPT: inactive

Results for CC1CCN(Cc2c(C#N)c3ccccc3n2C)CC1 ?
DT40 TDP1 no CPT: inconclusive; HT1080-NT tox: inactive; IL-1B inflam inh: inconclusive; ALOX12 inh: inactive; HT1080 IDH1KD tx: inactive; DT40 TDP1 CPT: inactive

What do the screens show for `CC1(C)COCCN1C(=O)c1cccc(CN2CCCC2)c1`?
ALOX12 inh: inactive

How did COc1ccc2cc3c(N)nn(C(=O)C4CCC(C(C)(C)C)CC4)c3nc2c1 (configuration not stated) do in these assays?
DT40 TDP1 no CPT: 18µM; HT1080-NT tox: inactive; IL-1B inflam inh: -86; ALOX12 inh: inactive; HT1080 IDH1KD tx: inactive; DT40 TDP1 CPT: 9.2µM

Results for O=C(c1ccc(F)c(F)c1)N1CCC[C@H]1c1nc(-c2ccccc2)no1 ?
ALOX12 inh: inactive

What do the screens show for `NC(Cc1ccc(C(F)(F)F)cc1)c1csc(NC(=O)Nc2ccccc2Oc2ccccc2)n1` (configuration not stated)?
DT40 TDP1 no CPT: 18µM; HT1080-NT tox: inconclusive; IL-1B inflam inh: -60; ALOX12 inh: inconclusive; HT1080 IDH1KD tx: inactive; DT40 TDP1 CPT: inconclusive

Results for CNC(=O)c1sc(-c2ccccc2)nc1C ?
DT40 TDP1 no CPT: inactive; HT1080-NT tox: inactive; IL-1B inflam inh: inactive; ALOX12 inh: inactive; HT1080 IDH1KD tx: inactive; DT40 TDP1 CPT: inactive

Results for C=CCNC(=O)c1c[nH]c2ccc(S(=O)(=O)N(C)c3ccc(OCC)cc3)cc2c1=O ?
DT40 TDP1 no CPT: 21µM; HT1080-NT tox: inactive; IL-1B inflam inh: inactive; ALOX12 inh: inactive; HT1080 IDH1KD tx: inactive; DT40 TDP1 CPT: 21µM

Results for CC(=O)Nc1cccc(C(=O)NCc2nnc3ccc(-c4ccccc4)nn23)c1 ?
ALOX12 inh: inactive

Results for COc1ccc2cc3c(N)nn(C(=O)Cc4ccccc4OC)c3nc2c1 ?
DT40 TDP1 no CPT: 9.2µM; HT1080-NT tox: inactive; IL-1B inflam inh: -60; ALOX12 inh: inactive; HT1080 IDH1KD tx: inactive; DT40 TDP1 CPT: 9.2µM
